According to PubChem BioAssay AID1159580 (chemical genetic matrix, 2015):
“And” between values parts separate entries of the source, which are not always exact repeats. Equal entries are not always repeated. Among all 5,500 compounds or so, about 2,000 (36%) were called active. Not shown: some 18% with an inconclusive outcome. Rule as the data show it: active = normalized growth mostly below about 0.91 (no sharp cut-off); inconclusive = no clear call, values can overlap the other calls; inactive = mostly above about 0.92. This is one part of the list.

Test: chemical genetic growth profiling, strain panel (AID 1159580);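 also: tested at 20 µM; growth read once vehicle control cultures reached saturation at 30 °C; 1 = growth at the plate median or of vehicle wells; lower values mean less growth of the strain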
Conditions: S. cerevisiae deletion strains, growth OD

Measured: normalized growth

COC(=O)[C@H]1[C@H]2C[C@@H]3c4[nH]c5cc(OC)ccc5c4CCN3C[C@H]2C[C@@H](OC(=O)c2cc(OC)c(OC)c(OC)c2)[C@@H]1OC
inactive: locus YAL013W, strain DEP1, active compounds read low 0.994 | locus YAL021C, strain ccr4, active compounds read low 0.965 | locus YAL026C, strain drs2, active compounds read low 0.974 | locus YAL030W, strain snc1, active compounds read low 0.981 | locus YBL061C, strain skt5, active compounds read low 1 | locus YBR009C, strain hhf1, active compounds read low 1.01 | locus YBR021W, strain FUR4, active compounds read low 0.981 | locus YBR023C, strain chs3, active compounds read low 0.979 | locus YBR171W, strain sec66, active compounds read low 1 | locus YBR229C, strain ROT2, active compounds read low 0.991 | locus YBR231C, strain swc5, active compounds read low 0.987 | locus YBR279W, strain paf1, active compounds read low 0.965 | locus YCL011C, strain gbp2, active compounds read low 0.97 | locus YCL016C, strain dcc1, active compounds read low 0.94 | locus YCL029C, strain bik1, active compounds read low 1.03 | locus YCL069W, strain vba3, active compounds read low 1.01 | locus YCR088W, strain abp1, active compounds read low 0.999 | locus YDL005C, strain med2, active compounds read low 0.98 | locus YDL035C, strain GPR1, active compounds read low 0.979 | locus YDL040C, strain nat1, active compounds read low 0.992 | locus YDL074C, strain BRE1, active compounds read low 0.952 | locus YDL101C, strain DUN1, active compounds read low 1.01 | locus YDL134C, strain PPH21, active compounds read low 1 | locus YDL185W, strain tfp1, active compounds read low 1.02 | locus YDL192W, strain arf1, active compounds read low 1.03 | locus YDR001C, strain nth1, active compounds read low 0.984 | locus YDR069C, strain doa4, active compounds read low 0.963 | locus YDR101C, strain arx1, active compounds read low 1 | locus YDR137W, strain rgp1, active compounds read low 1.04 | locus YDR150W, strain NUM1, active compounds read low 1 | locus YDR159W, strain sac3, active compounds read low 0.968 | locus YDR162C, strain NBP2, active compounds read low 0.991 | locus YDR195W, strain ref2 0.972 | locus YDR297W, strain sur2, active compounds read low 0.984 | locus YDR318W, strain mcm21, active compounds read low 1.01 | locus YDR334W, strain swr1, active compounds read low 0.972 | locus YDR335W, strain msn5, active compounds read low 0.993 | locus YDR388W, active compounds read low 1.01 | locus YDR392W, strain spt3, active compounds read low 0.784 | locus YDR502C, strain sam2, active compounds read low 0.996 | locus YEL003W, strain gim4, active compounds read low 0.977 | locus YEL037C, strain rad23, active compounds read low 1 | locus YEL061C, strain CIN8 (second series), active compounds read low 0.987 | locus YEL061C, strain CIN8, active compounds read low 0.999 | locus YER015W, strain faa2, active compounds read low 0.97 | locus YER016W, strain bim1, active compounds read low 1 | locus YER110C, active compounds read low 1.02 | locus YER111C, strain swi4, active compounds read low 0.996 | locus YER155C, strain BEM2 (second series), active compounds read low 0.931 | locus YER155C, strain BEM2, active compounds read low 1.02 | locus YER167W, strain BCK2, active compounds read low 0.987 | locus YFR010W, strain ubp6, active compounds read low 1.01 | locus YGL078C, strain dbp3, active compounds read low 1 | locus YGL086W, strain mad1, active compounds read low 0.998 | locus YGL167C, strain pmr1, active compounds read low 0.991 | locus YGL173C, strain kem1, active compounds read low 0.983 | locus YGL227W, strain vid30, active compounds read low 0.979 | locus YGL240W, strain doc1, active compounds read low 0.957 | locus YGL248W, strain PDE1, active compounds read low 1 | locus YGL253W, strain hxk2, active compounds read low 1.01 | locus YGR078C, strain PAC10, active compounds read low 0.975 | locus YGR135W, strain pre9, active compounds read low 1.03 | locus YGR229C, strain SMI1, active compounds read low 0.964 | locus YGR252W, strain gcn5, active compounds read low 0.929 | locus YHR013C, strain ard1, active compounds read low 0.92 | locus YHR027C, strain rpn1, active compounds read low 0.953 | locus YHR030C, strain SLT2, active compounds read low 1 and 0.982 | locus YHR079C, strain IRE1 (second series), active compounds read low 1.01 | locus YHR079C, strain IRE1, active compounds read low 0.978 | locus YHR094C, strain hxt1, active compounds read low 1.02 | locus YHR129C, strain ARP1, active compounds read low 1.01 | locus YHR142W, strain chs7, active compounds read low 0.986 | locus YHR200W, strain rpn10, active compounds read low 0.998 | locus YIL066C, strain RNR3, active compounds read low 0.986 | locus YIL073C, strain SPO22, active compounds read low 1.06 | locus YIL125W, strain kgd1, active compounds read low 1 | locus YIR030C, strain dcg1, active compounds read low 1.01 | locus YJL092W, strain hpr5, active compounds read low 0.976 | locus YJL095W, strain BCK1 (second series), active compounds read low 0.965 | locus YJL095W, strain BCK1, active compounds read low 0.996 and 0.977 | locus YJL115W, strain asf1, active compounds read low 0.966 | locus YJL129C, strain trk1, active compounds read low 0.971 | locus YJL134W, strain LCB3, active compounds read low 0.999 | locus YJL154C, strain vps35, active compounds read low 0.986 | locus YJL164C, strain tpk1, active compounds read low 0.988 | locus YJL166W, strain qcr8, active compounds read low 0.981 | locus YJL168C, strain set2, active compounds read low 1.01 | locus YJL187C, strain SWE1 (second series), active compounds read low 0.999 | locus YJR043C, strain POL32, active compounds read low 0.967 | locus YJR066W, strain TOR1, active compounds read low 0.949 | locus YJR075W, strain HOC1, active compounds read low 0.983
